Screens deposited in PubChem by National Center for Advancing Translational Sciences (NCATS).
HT1080-NT tox – qHTS for induction of synthetic lethality in tumor cells producing 2HG: qHTS for the HT-1080-NT fibrosarcoma cell line; AID 686970, 2013; Potency, µM (top dose mostly 46.1 µM), most hits filed as cytotoxic; HT-1080-NT fibrosarcoma viability, CellTiter-Glo ATP luminescence, 48 h; 360,000 compounds, 1.6% hits;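 also: NT is the 2HG producing partner of a matched IDH1 knockdown line; nearly all actives have a fitted effect of over 55% in size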
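HT-1080-NT fibrosarcoma cells (2HG-overproducing), 750 cells/well in RPMI with 5% FBS, dosed after 2 h and incubated 48 h at 37C. CellTiter-Glo luminescence normalized to DMSO and no-cell wells; concentration-response curves fitted and classed.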
S2 tox – Viability Counterscreen for Primary qHTS for Inhibitors of ATXN expression; S2 cells (HEK-293 line with an ATXN2-luciferase reporter) viability, CellTiter-Fluor protease fluorescence, 24 h; 400,000 compounds, 0.49% hits; Potency, µM (highest dose often 56.7 µM), usual class: cytotoxic; also: nearly all actives have a fitted effect of over 40% in size
TGFb SMAD3 inh – qHTS for Inhibitors of TGF-b; HepG2 CAGA-GFP TGF-b/SMAD3 reporter, GFP fluorescence, 18 h; TGF-beta stimulated, 500 pg/mL final; Potency, µM (series often up to 46.1 µM), actives largely listed as inhibitors; 410,000 compounds, 1.2% hits; AID 588855, 2011; also: nearly all actives have a fitted effect of over 65% in size
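Per well, imaged GFP fluorescence of HEPG2 CAGA-GFP cells gives the signal; cells get compound, then TGF-beta (500 pg/mL final), 18 h at 37 degrees C; %Activity versus -TGF-beta and +DMSO controls.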
ATXN2 expr inh – Primary qHTS for Inhibitors of ATXN expression | HEK-293 ATXN2-luciferase reporter, luminescence, 24 h | Potency, µM (titrated, usually from 57 µM), actives largely listed as inhibitors | 360,000 compounds, 0.72% hits; also: nearly all actives have a fitted effect of over 55% in size
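ATXN2-luciferase reporter cells (luciferase flanked by upstream and downstream ATXN2 gene portions) were treated 24 h at 37 °C with compounds at up to 57 uM. SteadyGlo luminescence gave expression; GF-AFC fluorescence gave viability.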
HepG2 viability – qHTS for Inhibitors of TGF-b: Cytotox Counterscreen | 410,000 compounds, 0.76% hits | HepG2 CAGA-GFP viability, ATP luminescence, 18 h | Potency, µM (titrated, usually from 46.1 µM), most hits filed as cytotoxic
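HepG2 CAGA-GFP cells (1000/well, DMEM with 1% FBS) received compound, then TGF-beta at 500 pg/mL final, and were incubated 18 hours at 37 degrees C. Viability was read by CellTiter-Glo luminescence. Media-only wells were set as complete cell-killing and DMSO as no toxicity.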
HT1080 IDH1KD tx – qHTS for induction of synthetic lethality in tumor cells producing 2HG: qHTS for the HT-1080-IDH1KD cell line; HT-1080 IDH1 knockdown viability, ATP luminescence, 48 h; Potency, µM (titrated, usually from 46.1 µM), hits mostly cytotoxic; 360,000 compounds, 2% hits; AID 686971, 2013
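Luminescent ATP read-out (CellTiter-Glo, 10 min at room temperature) after 48 h compound exposure at 37 °C gave viability of IDH1-knockdown HT-1080 cells. Activity was normalised to DMSO and cell-free wells, then fitted as concentration-response curves.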
A number is an active result; – = inactive; ? = inconclusive; · = no result shown. A selection: hits, their analogues and other compounds. The true share with any hit is near 3.8%. Calls follow the shape of the dose curve; as a rule, active = well fitted curve in the direction sought with a large enough effect; inconclusive = small, poorly fitted or top-dose-only effect, or another doubt; inactive = no such curve, though single readings can be large; an effect the other way counts as inactive or inconclusive.

SMILES	HT1080-NT tox	S2 tox	TGFb SMAD3 inh	ATXN2 expr inh	HepG2 viability	HT1080 IDH1KD tx
CCOc1ccc(NC(=O)Cn2nc(SC)c(S(=O)(=O)c3ccccc3)c2N)cc1	·	–	–	–	–	·
O=C1/C(=C/c2ccccc2)CCc2ccc(Cl)nc21	?	?	20µM	?	–	18µM
Cc1ccc(NS(=O)(=O)c2ccc3[nH]c4c(c3c2)CCCCCC4)cc1Cl	·	?	11µM	?	13µM	·
COCCCn1c(O)c(/C=C2\N=C(C#N)C(=Nc3ccc(C)cc3)O2)sc1=S	?	35µM	?	?	–	?
CC(C)(C)n1ncc2c(=O)n(Cc3ccc(F)c(F)c3F)cnc21	·	·	–	·	–	·
Cc1cc(=O)oc2c(C(=O)/C=C\c3cccs3)c(O)ccc12	?	–	–	–	–	21µM
COc1ccc(NC(=O)c2ccc(Cl)nc2)cc1S(=O)(=O)N1CCOCC1	–	–	–	·	–	–
Cc1ccc(-n2c(N)c(C(=O)Nc3c(C)n(C)n(-c4ccccc4)c3=O)c3nc4ccccc4nc32)cc1	–	·	–	29.9µM	–	–
c1ccc2c(CCC3CCNCC3)c[nH]c2c1	·	–	·	·	·	·
CN(C)CCNc1nc2sc3c(c2c(=O)n1-c1ccc(F)cc1)CCCCC3	23µM	–	?	–	–	?
Cc1ccc(Cn2c(SCC(=O)NCc3ccccc3Cl)nc3ccsc3c2=O)cc1	·	·	–	·	–	·
CC1(C)CC(=O)C(C(C2=C(O)CC(C)(C)CC2=O)c2ccc(Br)s2)C(=O)C1 (configuration not stated)	–	?	10µM	?	–	?
CCOc1ccccc1N(C)C(=O)c1cc(S(=O)(=O)NCCc2ccc(Cl)cc2)ccc1F	·	?	?	?	–	·
Cc1ccc(C(=O)c2coc3c2C(=O)C(=O)c2ccccc2-3)cc1	?	·	?	?	11.2µM	?
COC(=O)[C@@H]1Cc2c([nH]c3ccccc23)C(C)(C)N1C(=O)CCl	?	?	?	?	–	18µM
COC(=O)C1=CN(c2ccc(C)cc2)C(N)=C(C#N)C1c1ccccc1F (configuration not stated)	–	·	·	·	·	?
COc1ccc(C[C@H]2CN3C(=NC[C@@H]3Cc3ccccc3)N2CCNC(=O)c2ccc(C)c(Br)c2)cc1	?	·	?	22µM	13µM	?
CCOC(=O)c1cc(-c2ccc(F)cc2)n(CCC(=O)Nc2cc(OC)cc(OC)c2)c1C	·	·	?	·	–	·
CC(=O)Nc1ccc(-c2nc3cc(Cl)ccc3o2)cc1	–	–	11µM	–	–	–
CC(C)Cn1c(SCc2cccc(F)c2)nc2ccsc2c1=O	·	–	–	–	–	·
CC1(C)c2ccccc2N2CC(=O)N[C@@]21/C=C/C=C/c1ccccc1	10µM	?	?	–	–	?
CCC(C)(C)c1ccc(Oc2cccc(C(=O)O)c2)cc1	–	–	–	–	–	–
CCN(CC)CCNC(=O)CCc1c(C)nc2c(c(C)nn2-c2ccc(C)c(C)c2)c1C	?	?	?	–	–	25.9µM
O=C(CSc1nc(-c2ccccc2)[nH]c1-c1ccccc1)Nc1ccc2c(c1)OCO2	·	?	11.2µM	20µM	–	·
CC(=O)c1cccc(NS(=O)(=O)c2ccc3[nH]c4c(c3c2)CCCCC4)c1	·	?	?	?	–	·
SMILES	HT1080-NT tox	S2 tox	TGFb SMAD3 inh	ATXN2 expr inh	HepG2 viability	HT1080 IDH1KD tx
COc1ccc(C2Nc3ccccc3NC3=C2C(=O)CC(C)(C)C3)c(OC)c1OC (configuration not stated)	–	0.28µM	–	–	–	–
Cc1[nH]n(-c2ccccc2)c(=O)c1C(c1cc(Cl)ccc1O)c1c(C)[nH]n(-c2ccccc2)c1=O	·	·	7.94µM	·	–	·
CCCN(CC(=O)Nc1ccccc1C)C(=O)CCl	8.2µM	?	5.6µM	?	–	4.1µM
Cc1ccc(N2C(=O)C(CC(=O)Nc3ccc(F)cc3)N(CCC3=CCCCC3)C2=O)cc1 (configuration not stated)	·	?	12.6µM	?	–	·
Cc1nc2sccn2c1CN1CCOc2ccc(CN3C[C@@H](C)O[C@@H](C)C3)cc2C1	·	–	·	·	·	·
Brc1ccc(/C=N/Nc2ccccn2)cc1	–	–	?	–	–	–
Cc1cc(Br)ccc1OCCNCc1ccccc1	?	–	?	–	–	?
CC(C)(C)n1ncc2c(=O)n(Cc3cc(C(F)(F)F)ccc3Cl)cnc21	·	·	–	·	–	·
Cc1cccc2cc(CN(CCCN(C)C)C(=S)NCCc3ccccc3)c(=O)[nH]c12	–	–	–	–	–	–
Cc1ccc(S(=O)(=O)/N=C(\Sc2ccccc2)c2ccccc2)cc1	–	?	–	20µM	–	–
CCOC(=O)/C(C#N)=N/Nc1c(C)n(C)n(-c2ccccc2)c1=O	–	–	–	–	–	–
Cc1ccc(/C=N/Nc2ncc(Cl)cc2Cl)s1	6.3µM	–	?	–	–	7.1µM
Cc1[nH]n(-c2ccc(Br)cc2)c(=O)c1/C=N/NC(=O)c1ccccc1	?	–	3.5µM	·	–	?
O=C(Nc1cccc(C(F)(F)F)c1)Nc1nnc(N2CCCCCC2)s1	·	–	–	–	–	·
COc1ccc(-c2cc(-c3cc(C)ccc3O)[nH]n2)cc1	3.7µM	?	?	–	–	?
O=S1(=O)C=C(SCCN2CCCCC2)c2ccccc21	–	–	–	–	–	–
Cc1cccc(C)c1Nc1sc(C(=O)c2ccccc2)c(N)c1C(=O)Nc1ccc(F)cc1	·	·	11µM	?	–	·
Cc1cc(C(=O)Nc2cccc(-c3nc(CNC(=O)c4cc5ccccc5[nH]4)c(C)o3)c2)c(C)o1	·	–	·	·	·	·
COc1ccc(NC(=O)c2sc3nc(-c4cc5ccc(OC)cc5oc4=O)[nH]c(=O)c3c2C)cc1	·	·	–	·	–	·
OC(c1ccc(F)c(F)c1)c1nc(-c2cccc(C(F)(F)F)c2)cs1 (configuration not stated)	?	?	?	–	20µM	?
O=C(c1ccccc1F)N(Cc1cc2cc3c(cc2nc1N1CCOCC1)CCC3)CC1CCCO1 (configuration not stated)	·	–	·	·	·	·
COc1cc2c(NC3CCN(C)CC3)nc(N3CCCN(C)CC3)nc2cc1OCCCCN	·	·	?	·	–	·
Cc1ccc(S(=O)(=O)c2nc(-c3ccco3)oc2SCc2ccccc2Cl)cc1	·	–	–	–	–	·
CC(=O)N1CCc2c(sc3nc(SCC(C)C)n(-c4ccc(C)c(Cl)c4)c(=O)c23)C1	·	·	?	?	11µM	·
O=C1N/C(=N\N=C\c2ccccn2)SC1Cc1cccc(SC(F)F)c1 (configuration not stated)	–	?	?	18µM	–	?
C[C@@H]1CN(Cc2ccc3c(c2)CN(Cc2cn[nH]c2-c2ccccc2)CCO3)C[C@H](C)O1	·	–	·	·	·	·
